HPGD block: inhibitors of human 15-hydroxyprostaglandin dehydrogenase (HPGD). P15428. purified HPGD, NADH fluorescence kinetic, PGE2 substrate. Potency, µM, without a hit: at the highest dose activity change, negative = inhibition, usual class: inhibitors. 150,000 tested, 4.3% active; also: % is scaled to controls: 0 for no effect and ±100 for the full control effect
Target sequence (P15428 whole entry, looked up): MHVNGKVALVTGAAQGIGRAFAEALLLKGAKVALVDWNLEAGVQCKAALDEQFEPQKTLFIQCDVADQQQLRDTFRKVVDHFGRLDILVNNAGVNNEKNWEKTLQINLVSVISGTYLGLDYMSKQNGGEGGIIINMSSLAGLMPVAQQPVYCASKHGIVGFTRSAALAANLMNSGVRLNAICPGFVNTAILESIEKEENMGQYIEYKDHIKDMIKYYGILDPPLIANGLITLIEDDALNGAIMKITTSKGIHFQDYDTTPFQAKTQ
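20 nM HPGD preincubated 15 min at room temperature with compound in 50 mM Tris-HCl pH 8, 0.01% Tween 20. Started with 1 mM NAD+ and 30 uM prostaglandin E2; NADH fluorescence (360/450 nm) read 5 times over 30-s intervals, last minus first.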
HTT cytoprotect: protects HTT-Q103 PC12 cells, measured by ATP; PC12 HTT-Q103 induced, cytoprotection, ATP luminescence, 40 h; Potency, µM (top dose mostly 56.4 µM), for inactives: cytoprotection (ATP increase), most hits filed as activators; 230,000 tested, 0.14% active; active = well fitted curve in the direction sought with a large enough effect; inconclusive = small, poorly fitted or top-dose-only effect, or another doubt; inactive = no such curve, though single readings can be large; an effect the other way counts as inactive or inconclusive; also: % of control where 0% means no effect; nearly all actives have a fitted effect of over 45% in size
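Compounds added alongside 100 nM tebufenozide, which induces toxic Q103 huntingtin exon 1-GFP in stable PC12 cells; surviving cells quantified by luminescent ATP measurement. Medium: phenol red-free DMEM, 5% equine and 5% calf serum.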
ALDH1A1 inh: blocks purified human ALDH1A1 activity; P00352; Purified ALDH1A1, NADH fluorescence, propionaldehyde substrate; Potency, µM (top dose mostly 75.3 µM), without a hit: at the highest dose activity, negative = inhibition, actives largely listed as inhibitors; 220,000 tested, 7.3% active;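 also: plate controls were no enzyme wells and a reference inhibitor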
HTT aggregate: mutant huntingtin aggregation inhibition; PC12 HttQ103-GFP aggregates, Acumen cytometry, 40 h; Potency, µM (series often up to 46.1 µM), for inactives: at the top dose activity change, negative = inhibition, usual class: inhibitors; 220,000 tested, 1.1% active; AID 1688; active = well fitted curve in the direction sought with a large enough effect; inconclusive = small, poorly fitted or top-dose-only effect, or another doubt; inactive = no such curve, though single readings can be large; an effect the other way counts as inactive or inconclusive; also: % is scaled to controls: 0 for no effect and ±100 for the full control effect; nearly all actives have a fitted effect of over 60% in size
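Multiplexed with ATP-based cell death, this channel scores GFP aggregates in PC12 cells expressing inducible HTTex1-Q103-GFP. Induction used 100 nM tebufenozide; compounds were tested in concentration series.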
LMNA splice mod: changes lamin A minigene splicing in HeLa cells; HeLa LMNA splicing GFP/RFP minigene ratio, 48 h; Potency, µM (series often up to 46.1 µM), inactives show at the highest dose ratio change, negative = inhibition, usual class: inhibitors; 200,000 tested, 0.01% active; AID 1487; active = well fitted inhibition curve with a large enough effect in the signal ratio, with a control signal flat, not every such curve was filed as active; inconclusive = small, poorly fitted or top-dose-only effect, or effect the other way, or a change in a side signal; the % refers to the signal ratio; also: % is scaled to controls: 0 for no effect and ±100 for the full control effect
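S3 HeLa stable clones carrying a lamin A-EGFP splicing minigene plus DsRed2 were seeded at 600 cells/well in Opti-MEM with 2% FBS, pin-dosed and incubated 48 h at 37°C. Acumen cytometry (488 nm) gave the GFP/RFP total-intensity ratio.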
JMJD2E inh: blocks human JMJD2E demethylase activity; B2RXH2; JMJD2E catalytic domain, FDH-coupled NADH fluorescence (FDH is formaldehyde dehydrogenase); Potency, µM (series often up to 57.1 µM), for inactives: at the highest dose activity change, negative = inhibition, usual class: inhibitors; 230,000 tested, 1.6% active; AID 2147;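 also: 0% = wells with enzyme and -100% = buffer wells without enzyme; nearly all actives have a fitted effect of over 50% in size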
Target sequence (B2RXH2 1-337 limits assumed): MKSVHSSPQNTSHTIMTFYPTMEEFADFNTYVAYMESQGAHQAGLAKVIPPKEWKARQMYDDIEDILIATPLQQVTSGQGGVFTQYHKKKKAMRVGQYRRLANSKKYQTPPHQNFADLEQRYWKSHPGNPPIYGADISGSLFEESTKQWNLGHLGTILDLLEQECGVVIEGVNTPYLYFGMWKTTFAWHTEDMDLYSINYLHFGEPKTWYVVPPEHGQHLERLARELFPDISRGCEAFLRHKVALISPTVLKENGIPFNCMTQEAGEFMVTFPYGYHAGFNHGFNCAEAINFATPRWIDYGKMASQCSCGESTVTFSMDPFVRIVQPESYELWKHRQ
An asterisk follows results filed as active; i = inactive; ? = inconclusive; / = no result given; [ ] = remark or other dose. An excerpt weighted towards active compounds, which were near 9.2% of everything screened. Unless noted, calls follow the shape of the dose curve; as a rule, active = well fitted inhibition curve with a large enough effect (not every such curve was filed as active); inconclusive = small, poorly fitted or top-dose-only effect, or another doubt; inactive = no such curve, though single readings can be large or run the other way. Potency is read from the fitted curve at half-maximal effect.

SMILES	HPGD block	HTT cytoprotect	ALDH1A1 inh	HTT aggregate	LMNA splice mod	JMJD2E inh
CSc1nncc(/C(C)=N\Nc2cccc(C)c2)n1	-13.4%	0.8%	8.91µM*	17.3%	9.3%	8.2%
Cc1cccc(C)c1OCc1nc2ccccc2c(=O)n1/N=C/c1ccc(OCC(=O)O)cc1	-21.0%	/	14.1µM*	-15.3%	11.5%	-9.0%
C/C(=N\Nc1cccc2cccnc12)c1ccc(N)cc1	/	-41.2%	8.91µM*	5.1%	-26.0%[46 µM]	?
COCCn1c(=O)c(-c2ccc(F)cc2)nc2cnc(OC)nc21	/	-88.7%	?	/	-0.5%	/
CCCn1c(C)nc2c(NCC(C)(C)CN(C)C)nc(C)nc21	-6.4%	15.1%	4.2%	/	/	9.7%
N#CCc1nn(-c2ccccc2)c2ncnc(N)c12	/	12.8%[10 µM]	/	-13.2%[9.22 µM]	/	?
CCOCC(=O)N1CCN(c2ccc(F)cc2)CC1	-6.1%	-0.5%[0.074 µM]	2.24µM*	11.4%	4.7%	-0.4%
C=CS(=O)(=O)c1sc(Cl)c(N2CCOCC2)c1[N+](=O)[O-]	/	-24.2%[10 µM]	0.224µM*	-0.3%[9.22 µM]	?	-3.5%
CCOC(=O)c1ccc(NC(=O)C(=O)NCC2(c3ccc(OC)cc3)CCOCC2)cc1	/	11.2%[10 µM]	/	2.9%[9.22 µM]	/	-3.4%
Cc1cc(NC(=O)CSc2nnc(-c3ccco3)n2Cc2ccco2)no1	-5.0%	-0.5%[10 µM]	7.4%	-4.0%	6.0%	4.0%
CCOC(=O)C(C(=O)OCC)C(C(=O)OCC)N1CCOCC1 (stereo not given)	22.4µM*	-18.1%	28.2µM*	11.6%	?	-9.1%
O=c1[nH]cnc2nc(-c3ccccc3)c(-c3ccccc3)nc12	?	-3.9%[10 µM]	?	14.1µM*	-13.9%	3.16µM*
CCc1nnc(NC(=O)c2ccc3ccccc3n2)s1	/	-78.7%	17.8µM*	-11.3%	/	-10.5%
COC(=O)[C@@H]1C[C@@]2(O)[C@@H](O)[C@@H](O)[C@@H](O)C[C@H]2N1CC1CC1	-1.5%	-16.7%	1.3%	/	/	11.7%
O=C(Cc1ccccc1)N/N=C/c1cc(Br)cc(Cl)c1O	/	/	6.8%	?	/	6.31µM*
COc1ccc(/C=N/Nc2snc(SC)c2C#N)cc1OC	?	-23.7%	?	-7.0%	15.3%	i
O=c1cc(-c2ccccc2O)oc2ccc3ccccc3c12	-1.5%	-103.7%[1.9 µM]	3.0%	/	/	1.6%
CC1=NN(c2ccc(Cl)cc2)C(=O)C1C(c1cccc(O)c1)c1c(C)[nH]n(-c2ccc(Cl)cc2)c1=O (stereo not given)	25.1µM*	33.2%[10 µM]	3.98µM*	12.6µM*	?	3.16µM*
O=C(NCc1cccnc1)c1ccc(Cl)cc1[N+](=O)[O-]	-3.0%	-0.5%[10 µM]	4.5%	?	-4.9%	7.7%
Cn1cccc1CC(=O)N/N=C/c1cccc2ccccc12	15.8µM*	-5.9%[10 µM]	?	-3.5%	-12.0%	-10.4%
COc1cc(C(O)CO)ccc1OS(=O)(=O)O (stereo not given)	-5.5%	/	1.7%	/	-9.2%	9.3%
CCOC(=O)C1=C(C)NC(SCC(=O)OC)=C(C#N)C1c1ccc(C(=O)OC)cc1 (stereo not given)	?	-29.5%	?	0.0%[9.22 µM]	7.8%	?
CC(=O)Nc1ccc(NC(=O)c2oc3c(c2C)-c2nn(Cc4ccccc4Cl)cc2CC3)cc1	/	/	/	/	21.8%[46 µM]	/
N/C(=C/C(=O)c1ccccc1O)C(F)(F)F	-0.3%	15.7%[10 µM]	4.8%	-15.6%	-12.9%	15.8%
CCOc1ccccc1N1CCN(C2=C(NS(=O)(=O)c3cccs3)C(=O)c3ccccc3C2=O)CC1	-16.7%	-32.1%	10µM*	-12.8%	-7.2%	-16.3%
SMILES	HPGD block	HTT cytoprotect	ALDH1A1 inh	HTT aggregate	LMNA splice mod	JMJD2E inh
CON	-4.6%	/	-2.6%	/	-4.1%	-12.2%
Cc1cc(C)nc(N2CCN(c3nnnn3-c3ccccc3)CC2)n1	-6.0%	5.0%	22.4µM*	-4.6%	-5.5%	3.9%
COc1ccc2c(c1)c(C(=O)CNc1nc(C)cs1)c(C)n2C	-19.7%	-11.6%	?	-7.6%	0.3%	?
O=S(=O)(NCCCCCNS(=O)(=O)c1ccccc1)c1ccccc1	-11.1%	16.0%[1.9 µM]	0.562µM*	-26.1%	?	?
COc1ccc(C(C(=O)NC(C)(C)C)N(CC2CCCO2)C(=O)CCC(=O)Nc2cc(C)on2)cc1 (stereo not given)	-12.9%	13.2%	10.8%	-3.7%	17.1%	-3.4%
COc1cc2c(cc1OC)C(COc1cccc(C(F)(F)F)c1)N(C(=O)c1ccc(S(=O)(=O)N3CCCC3)cc1)CC2 (stereo not given)	/	/	/	/	-15.3%[46 µM]	/
CN1CCN(c2cc3c(nn2)Oc2ccccc2N3C)CC1	/	24.8%	/	0.7%	/	/
COc1cc(/C=N/NC(=S)Nc2cccc(S(=O)(=O)N(C)C)c2)cc(OC)c1O	-26.4%	?	22.4µM*	5.9%	?	?
CC1CCCCN1c1ncnc2ccccc12 (stereo not given)	-24.0%	-15.8%	-5.6%	10µM*	?	-6.4%
CN(C)S(=O)(=O)c1ccc(Cl)c(NC(=O)COC(=O)CNC(=O)c2ccco2)c1	/	2.4%	?	17.9%	-10.4%[46 µM]	1.8%
CN(C)c1ccc(O)c2c1C[C@@H]1C[C@H]3C(N(C)C)C(=O)C(C(N)=O)=C(O)[C@@]3(O)C(=O)C1=C2O (stereo not given in full)	28.2µM*	/	-1.1%	/	/	?
CSc1ncc(C(=O)NCc2cccc(C)c2)c(-c2ccccc2)n1	/	/	/	/	1.8%[46 µM]	/
Cc1ccc(NC(=O)CCSc2ccccn2)cc1	-17.2%	/	-12.3%	-4.0%	-6.9%	-0.7%
CC(C)OC(=O)c1cccc(-c2ccc(C=O)o2)c1	-24.1%	/	6.31µM*	-5.0%	1.7%	6.1%
Fc1cccc(F)c1-n1c(CN2CCCCC2)csc1=S	/	-47.1%	?	26.2%	6.9%[9.22 µM]	-0.2%
O=C1C(=O)N(C2CCNCC2)CCN1Cc1ccccc1	/	/	/	/	-7.9%[46 µM]	/
COC(=O)c1ccc(C)c(NC(=O)CCc2ccc(OC)cc2)c1	-27.1%	12.1%[1.9 µM]	20µM*	-7.7%	-2.7%	-0.3%
COc1ccccc1CNC(=O)C(C)NS(=O)(=O)c1ccc(Br)cc1 (stereo not given)	-4.7%	4.7%[1.9 µM]	28.2µM*	6.9%	-8.1%	11.3%
CCN(CC)S(=O)(=O)c1ccc(O)c(NS(=O)(=O)c2ccccc2F)c1	25.1µM*	24.2%[10 µM]	12.6µM*	-1.2%	?	-7.0%
O=C(COC(=O)COc1ccccc1[N+](=O)[O-])Nc1ccc(S(=O)(=O)N2CCCCC2)cc1	-22.3%	2.1%	14.1µM*	2.1%[9.22 µM]	3.5%	-2.3%
Cc1cc(NC(=O)NN2CCOCC2)nn1-c1c(Cl)cc(Cl)cc1Cl	/	12.4%[10 µM]	5.2%	4.4%[9.22 µM]	/	5.2%
